Bioassay records: PubChem, National Center for Advancing Translational Sciences (NCATS)
A549 tox-1 = Nrf2 qHTS screen for inhibitors: counterscreen for cytotoxicity. A549 ARE-Fluc cells, CellTiter-Fluor viability, 18-24 h. Potency, µM (titrated, usually from 46 µM), inactives show at the top dose activity change, negative = cytotoxicity, hits mostly inhibitors. actives 0.16% (n = 390,000). AID 504648, 2011; also: potency is read from the fitted curve at half-maximal effect; % is scaled to controls: 0 for no effect and ±100 for the full control effect
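A549 ARE_Fluc cells in 5% FBS OPTI-MEM were exposed to compounds in concentration-response for 18-24 h at 37 deg C. Viability was read by CellTiter-Fluor fluorescence (Ex 405/Em 525) after 30 min, before the luciferase read.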
Nrf2 ARE act = qHTS of Nrf2 Activators | AREc32 ARE-luciferase reporter (MCF7-derived line), luminescence, 24 h | actives 0.31% (n = 410,000) | Potency, µM (titrated, usually from 46.1 µM), without a hit: at the highest dose activation, most hits filed as activators | AID 624171, 2012; also: potency is read from the fitted curve at half-maximal effect; % of control where 0% means no effect; nearly all actives have a fitted effect of over 65% in size
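ARE activation measured as luciferase luminescence (Steady-Glo, 30 min RT) in AREc32_Fluc cells after 24 hr compound exposure at 37 deg C, 5% CO2; cells seeded overnight at 1000/well in OPTI-MEM, 5% FBS.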
ALOX12 inh = Primary qHTS assay for inhibitors of human arachidonate 12S-lipoxygenase (ALOX12): Round 2; actives 1.1% (n = 580,000); purified 12hLO, xylenol orange hydroperoxide absorbance; AID 1671190, 2021; Potency, µM (highest dose often 108 µM), for inactives: at the highest dose activity change, negative = inhibition, hits mostly inhibitors; also: potency is read from the fitted curve at half-maximal effect; % is scaled to controls: 0 for no effect and ±100 for the full control effect
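Purified human 12hLO (150 nM final) in 25 mM Hepes, 0.01% Triton X-100, pH 7.0 was preincubated 15 min at room temperature with compound. Then 40 uM arachidonic acid was added, 30 min. Hydroperoxide was read by Fe-XO absorbance ratio 573/405 nm.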
LDHA block = qHTS assay for inhibitors of human lactate dehydrogenase | L-lactate dehydrogenase A chain (Homo sapiens), P00338 | purified LDHA, NADH/diaphorase-resazurin fluorescence; active compounds read low | activity change, % (values are at about 110 or 230 µM) | AID 1347041, 2019 | actives 0.15% (n = 480,000); in the data active = activity change below about -30%; inconclusive = mostly about -25% to -30%;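 also: plate controls were DMSO wells for no effect and wells without enzyme for full effect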
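LDH5 2 nM; NADH 0.06 mM, pyruvate 0.2 mM; 200 mM Tris pH 7.4, EDTA, Tween-20; 5 min RT. Detection: diaphorase 0.133 mg/mL + resazurin 37 µM, fluorescence ex540/em590 at 0 and 20 min; normalized to enzyme-free and DMSO wells.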
Nrf2 block = Nrf2 qHTS screen for inhibitors | Potency, µM (series often up to 46 µM), for the others: top-dose activity change, negative = inhibition, actives largely listed as inhibitors | A549 ARE-Fluc reporter, luciferase luminescence, 18-24 h | actives 2.1% (n = 360,000); also: potency is read from the fitted curve at half-maximal effect; % is scaled to controls: 0 for no effect and ±100 for the full control effect; nearly all actives have a fitted effect of over 60% in size
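Nrf2 function is reported as luminescence of an ARE-controlled luciferase in A549 cells. Compounds were tested at several concentrations, and a CellTiter-Fluor read on the same wells flagged cytotoxicity.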
ERG Ets-DNA blk = qHTS for Small Molecule Inhibitors of the ERG Ets/DNA interaction; actives 0.028% (n = 370,000); Transcriptional regulator ERG (Homo sapiens), P11308; Potency, µM (highest dose often 76.9 µM), for the others: at the highest dose FP activity, negative = inhibition, usual class: inhibitors; fluorescence polarization, His-ERG Ets domain / labelled DNA; active = well fitted inhibition curve with a large enough effect in the polarisation, with a control signal flat; inconclusive = small, poorly fitted or top-dose-only effect, or effect the other way, or a change in a side signal; inactive = no such curve, though single readings can be large or run the other way; the % refers to the polarisation;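 also: polarization taken with two DNA probes labelled with fluorescein and Texas red; potency is read from the fitted curve at half-maximal effect; % of control where 0% means no effect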
Target sequence (P11308 whole entry, looked up, the tested form may be a part): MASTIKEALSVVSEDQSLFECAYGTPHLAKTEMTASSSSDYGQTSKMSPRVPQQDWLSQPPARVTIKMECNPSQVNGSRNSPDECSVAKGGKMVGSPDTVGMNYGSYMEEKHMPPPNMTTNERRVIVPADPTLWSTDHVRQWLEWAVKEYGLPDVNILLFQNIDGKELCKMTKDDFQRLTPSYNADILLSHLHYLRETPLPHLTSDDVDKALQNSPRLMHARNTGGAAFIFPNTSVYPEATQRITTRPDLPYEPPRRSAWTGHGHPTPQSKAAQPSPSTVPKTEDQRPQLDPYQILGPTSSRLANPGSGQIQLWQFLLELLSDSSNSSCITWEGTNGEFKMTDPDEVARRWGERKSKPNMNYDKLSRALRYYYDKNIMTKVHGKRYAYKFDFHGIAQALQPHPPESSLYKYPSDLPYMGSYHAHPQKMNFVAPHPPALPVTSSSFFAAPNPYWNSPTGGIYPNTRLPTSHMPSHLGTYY
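His-tagged ERG Ets domain (1 uM in the protein solution; 300mM KCl, 50mM Tris-HCl, 1mM EDTA, 1mM DTT, pH 7.5) received compound, then a probe mix of 5 nM fluorescein-DNA and 100nM Texas-615-DNA. Fluorescence polarization was read for both dyes.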
FLuc counter 3 = Nrf2 qHTS screen for inhibitors: Purified Fluc Biochemical Counterscreen for Hit Validation; shares compounds with Nrf2 block; purified firefly luciferase, luminescence inhibition; Potency, µM (series often up to 57.5 µM), without a hit: at the highest dose activity change, negative = inhibition, hits mostly inhibitors; actives 4% (n = 1,400); AID 720522, 2013; also: potency is read from the fitted curve at half-maximal effect; % is scaled to controls: 0 for no effect and ±100 for the full control effect; nearly all actives have a fitted effect of over 65% in size
A549 tox-2 = Nrf2 qHTS screen for inhibitors: A549 ARE-Fluc Cytotoxicity Counterscreen for Hit Validation | actives 2% (n = 1,400) | A549 ARE-Fluc cells, cytotoxicity counterscreen | Potency, µM (highest dose often 46.1 µM), for inactives: top-dose activity change, negative = cytotoxicity, actives largely listed as inhibitors | shares compounds with Nrf2 block | AID 720523, 2013;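 also: potency is read from the fitted curve at half-maximal effect; cells exposed to compounds for 18 to 24 hours; % is scaled to controls: 0 for no effect and ±100 for the full control effect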
Nrf2 ARE inh = Nrf2 qHTS screen for inhibitors: Nrf2 A549 ARE-Fluc Confirmation Assay for Hit Validation; shares compounds with Nrf2 block; A549 ARE-firefly luciferase reporter, luminescence; Potency, µM (top dose mostly 46.1 µM), for inactives: at the top dose activity change, negative = inhibition, most hits filed as inhibitors; actives 74% (n = 1,400); also: potency is read from the fitted curve at half-maximal effect; % is scaled to controls: 0 for no effect and ±100 for the full control effect; nearly all actives have a fitted effect of over 65% in size
Active calls of the source: *; ? = inconclusive; . = no result given; [ ] = dose if it differs, or a comment. An excerpt weighted towards active compounds, which were near 2.7% of everything screened. Unless noted, calls follow the shape of the dose curve; as a rule, active = well fitted curve in the direction sought with a large enough effect; inconclusive = small, poorly fitted or top-dose-only effect, or another doubt; inactive = no such curve, though single readings can be large; an effect the other way counts as inactive or inconclusive.

SMILES	A549 tox-1	Nrf2 ARE act	ALOX12 inh	LDHA block	Nrf2 block	ERG Ets-DNA blk	FLuc counter 3	A549 tox-2	Nrf2 ARE inh
COc1cccc(C(=O)Nc2sc3c(c2C(N)=O)CCC(C)C3)c1OC(F)F (configuration not stated)	.	.	?	9.0	.	.	.	.	.
Cc1cccc2cc(CN(Cc3cccnc3)C(=O)C(C)C)c(=O)[nH]c12	.	.	2.1%	-2.6	.	.	.	.	.
CCOC(=O)[C@H](CCc1ccccc1)N[C@@H](C)C(=O)N1[C@@H](C(=O)O)C[C@@H]2CCC[C@@H]21	.	.	-8.9%[57.4 µM]	.	.	.	.	.	.
O=C1CC(C(=O)Nc2ccccc2)S/C(=N\N=C\c2ccco2)N1 (configuration not stated)	-8.6%	?	15.2%	-9.6	2.5%	-4.1%	.	.	.
C=CCNS(=O)(=O)c1cccc(C(=O)Nc2ccc(N3CCCCC3)c3ccncc23)c1	.	.	15.3%	40.6	.	.	.	.	.
O=C(NCCn1cccc1-c1nc(-c2ccc3c(c2)OCO3)no1)C1(c2ccccc2)CC1	.	.	6.5%	.	.	.	.	.	.
CC(=O)c1ccc(N2CCN(S(=O)(=O)c3ccc4c(c3)CC(C)N4C(C)=O)CC2)cc1 (configuration not stated)	-12.9%	4.1%	1.3%	-2.1	5.8µM*	-4.5%	2.69µM*	-4.1%	6.1%
NC(=O)c1ccccc1OCC(=O)N1CCC(Cc2ccccc2)CC1	-18.2%	0.2%	-25.6%	-0.8	5.17µM*	1.0%	-13.5%	-1.0%	8.2µM*
CCCc1cc(=O)oc2cc(C)cc(OC(C)C(=O)NCCCN(C)C)c12 (configuration not stated)	.	.	-22.8%	2.9	.	.	.	.	.
Cn1cc(/C=C(\NC(=O)c2ccco2)C(=O)N2CCOCC2)c2ccccc21	.	.	8.9%	11.8	.	.	.	.	.
Cc1cccc(NC(=O)Cn2cc(C(=O)C3CCCCC3)c3ccccc32)c1C	-23.5%	-0.2%	-9.0%	-10.1	5.8µM*	-8.8%	-5.4%	-19.0%	5.8µM*
Cc1ccc(CCNc2ncnc(Cl)c2N)cc1	?	2.2%	-2.9%	-3.4	3.66µM*	-6.1%	?	-3.2%	?
CCn1cnc2c1c(=O)n(CC(=O)NCc1cccs1)c(=O)n2Cc1ccccc1	.	.	?	-1.0	.	.	.	.	.
COc1ccc(-c2c[n+]3c(n2-c2ccccc2)SCC3)cc1	-14.8%	-0.6%	9.4%	-2.9	2.06µM*	5.5%	1.3%	-9.8%	7.31µM*
COc1ccc(NC(=O)c2ccco2)cc1NC(=O)c1cc(Cl)ccc1OC	-5.3%	2.7%	?	-0.8	-19.5%	1.4%	.	.	.
Cc1ccc(N(CC(=O)Nc2cc(C)cc(C)c2)S(=O)(=O)c2c(C)noc2C)cc1	?	0.0%	31.4%	0.7	7.31µM*	9.1%	2.0%	-18.7%	11.6µM*
O=S(=O)(c1ccc2ccccc2c1)N1CCC(c2nc(-c3ccncc3)no2)CC1	-26.4%	-0.2%	-5.5%[57.4 µM]	0.4	4.11µM*	-0.5%	2.8%	-5.8%	?
Fc1ccc(N/N=C/c2ccc(Cl)cc2Cl)c(F)c1	.	.	?	3.0	.	.	.	.	.
CC(C)(C)OC(=O)NCCCC[C@H](NC(=O)c1nc[nH]c1C(=O)NC(c1ccccc1)c1ccccc1)C(=O)OC(C)(C)C	?	3.5%	-3.2%	8.7	3.66µM*	13.8%	0.3%	?	20.6µM*
C#CCNC(=O)c1cc(-c2ccccc2)nc2ccccc12	.	.	-1.7%	5.4	.	.	.	.	.
O=C(O)c1ccccc1NS(=O)(=O)c1cccc2nsnc12	3.1%	-1.0%	-6.2%	-1.4	8.0%	5.6%	.	.	.
Cc1ccc2nc(C(F)(F)F)c(C#N)c(N)c2c1	?	-1.9%	6.5%	-3.2	3.66µM*	-7.4%	-12.1%	-26.0%	7.31µM*
Fc1ccc(N/N=C/c2ccc(Br)cc2)c(F)c1	.	.	?	-0.2	.	.	.	.	.
CC(=O)N1CCN(c2ccc(Oc3ccc([N+](=O)[O-])c(C(F)(F)F)c3)cc2)CC1	?	0.2%	.	1.0	8.2µM*	-3.0%	-1.0%	-9.4%	8.2µM*
Nc1cc(S(=O)(=O)Nc2ccccc2Cl)ccc1N1CCCCC1	-10.5%	0.5%	28.2µM*	-10.9	7.31µM*	-8.3%	9.53µM*	-4.4%	14.6µM*
CCc1cc2c(CN3CCN(c4ccccc4O)CC3)cc(=O)oc2cc1O	.	.	?	6.8	.	.	.	.	.
O=C(Nc1nc(-c2ccc(S(=O)(=O)N3CCCCCC3)cc2)cs1)c1ccccc1	.	0.1%	0.0%	0.3	2.91µM*	6.1%	0.3%	7.9%	4.11µM*
COc1ccc(CCNC(=O)c2cccc([N+](=O)[O-])c2)cc1OC	3.2%	-0.9%	139.3%	0.4	2.59µM*	10.9%	3.4%	-9.4%	3.66µM*
Cc1ccc(-c2csc3nc(-c4ccncc4)[nH]c(=O)c23)cc1	-6.7%	0.2%	14.7%	-4.7	?	-2.5%	-27.7%	-12.3%	1.84µM*
O=C(/C=C/c1cccc(F)c1)c1cccc(N2CCOCC2)c1	.	.	?	3.5	.	.	.	.	.
